BoNT-A LC inh2: inhibitors of Botulinum neurotoxin A light chain protease | 360,000 compounds, 0.17% hits | multiplex microsphere protease substrate cleavage, flow cytometry | inhibition, % at 10 µM
Autofluor counter: counter-screen for toxin protease inhibitors: compound fluorescence; compound autofluorescence counterscreen, microsphere flow cytometry; stronger effect = higher value; fluorescence intensity (no concentration beside the values); 360,000 compounds, 3.1% hits; in the data active means fluorescence intensity above about 16000; inconclusive means no clear call, values can overlap the other calls
VHR inh abs: inhibitors of human VHR1 phosphatase (DUSP3). P51452. recombinant VHR phosphatase, pNPP absorbance. inhibition, % at 13.3 µM. 290,000 compounds, 0.52% hits. AID 1654; in the data active means inhibition above about 50%
Target sequence (P51452 whole entry, looked up): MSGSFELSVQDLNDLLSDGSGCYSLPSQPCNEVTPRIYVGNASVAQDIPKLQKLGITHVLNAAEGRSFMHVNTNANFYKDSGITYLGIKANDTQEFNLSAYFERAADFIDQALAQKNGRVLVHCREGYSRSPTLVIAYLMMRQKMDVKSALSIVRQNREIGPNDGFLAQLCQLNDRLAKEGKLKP
Anthrax LF inh2: anthrax lethal factor protease inhibition; multiplex microsphere protease cleavage assay, LF; 360,000 compounds, 0.12% hits; inhibition, % at 10 µM; AID 588501
BoNT F protease: blocks Botulinum neurotoxin F light chain protease; Multiplex microsphere protease cleavage assay, flow cytometry; inhibition, % at 10 µM; 360,000 compounds, 0.22% hits; AID 588497; in the data active means inhibition above about 35%, passing the limit was not always enough; inconclusive means no clear call, values can overlap the other calls
3CLpro inhibitor: SARS-CoV 3CLpro protease inhibition; inhibition, % at 6 µM; P0C6X7; recombinant SARS-CoV 3CLpro, quenched FRET peptide cleavage; 290,000 compounds, 0.14% hits; AID 1706; in the data active means inhibition above about 12%
Of the large screens only hits and unclear results are named; the others gave an inactive call. Only some compounds are listed: those with a hit (about 3.9% of all), similar ones and a draw of the others. Unless noted, no stated cut-off is given here; in the data, active means inhibition above about 30%; inconclusive means no clear call, values can overlap the other calls; inactive means below that.

COc1ccc(OC)c(NP2(=O)OCC(C)([N+](=O)[O-])CO2)c1 (configuration not stated)	none (no result: VHR inh abs, 3CLpro inhibitor)
Cc1ccc2[nH]c3c(c2c1)CC/C(=C/c1ccccc1)C3=O	none
CSc1nc2ccc3nc(NC(=O)c4ccc(Cl)s4)sc3c2s1	VHR inh abs 53
CC1(C(=O)NS(=O)(=O)c2ccccc2)CCN1C(=O)CC1CCCCC1 (configuration not stated)	none (no result: VHR inh abs, 3CLpro inhibitor)
CCN1C=CC(=C2C(=O)c3ccccc3C2=O)C=C1	Autofluor counter 17505
O=S(=O)(c1ccc(Cl)cc1)N1CCCc2ccccc21	none
O=C1CCOc2cc(OCc3ccccc3)ccc21	Autofluor counter 21171
C=CCN1C(=O)CSc2ccc(C(=O)NCc3ccco3)cc21	none
Cc1ccccc1Cc1c(C)nc2c(C(=O)NCc3ccco3)cnn2c1C	Autofluor counter 17104
CN(C)CCCNc1ccc(-c2n[nH]c(=O)c3ccccc23)cc1[N+](=O)[O-]	VHR inh abs 55.0, BoNT F protease inconclusive
CCOC(=O)N1CCN(C(=O)c2cn(C)c3ccc(S(=O)(=O)N(C)C4CCCCC4)cc3c2=O)CC1	none
NC(=S)NNC(=O)c1ccccc1	Autofluor counter 24370
CCCCc1cc(=O)oc2cc(O)ccc12	none
COCCCNC(=O)/C(C#N)=C/c1cccc(NC(=O)c2ccccc2Cl)c1	none
COc1ccc(-c2nc(CC(=O)Nc3cccc(S(=O)(=O)NC4=NCCC4)c3)cs2)cc1	none (no result: VHR inh abs, 3CLpro inhibitor)
COc1cccc(C(=O)NCc2nnc(SCC(=O)Nc3nccs3)n2-c2cccc(C)c2)c1	Autofluor counter 16987
O=C(O)CCc1ccc(-c2ccccc2)n1CC1CCCO1 (configuration not stated)	none
O=[N+]([O-])c1ccccc1Oc1cnc2ccccc2n1	none
Cc1ccccc1N=C1NC(=O)/C(=C/c2cccn2-c2cccc(C(=O)O)c2)S1	VHR inh abs 56 (no result: BoNT-A LC inh2, Autofluor counter, Anthrax LF inh2, BoNT F protease)
CC1(C(=O)N2CCC(CO)(Cc3cccc(C(F)(F)F)c3)CC2)CC1	none
Cc1cc(NC(=O)CSCC(=O)N2CCN(c3cccc(C(F)(F)F)c3)CC2)no1	Autofluor counter inconclusive (no result: VHR inh abs, 3CLpro inhibitor)
C[C@H](CO)N1C[C@H](C)[C@@H](CN(C)C(=O)Nc2ccc3c(c2)OCO3)Oc2c(NC(=O)Nc3ccc(C(F)(F)F)cc3)cccc2C1=O	none (no result: VHR inh abs, 3CLpro inhibitor)
COC(=O)c1ccccc1NC(=O)C1CCCCC1C(=O)O (configuration not stated)	BoNT-A LC inh2 inconclusive, Autofluor counter 23211
Cc1ccc(S(=O)(=O)N2CCN(C(=O)c3cc4c(C)nn(-c5ccccc5C)c4s3)CC2)cc1	none
Cc1cccc(NC(=O)CSc2nnc([C@@H](N)Cc3c[nH]c4ccccc34)o2)c1C	Autofluor counter 23387
CCCCC(O)(CCN1CCOCC1)c1ccc(Cl)cc1 (configuration not stated)	Autofluor counter 21851
COc1ccc(C2SCC(=O)Nc3c2c(=O)[nH]n3C2CCCCCC2)cc1 (configuration not stated)	none
C=CCn1cccc(/C=C/C(=O)c2ccc(C(C)(C)C)cc2)c1=S	BoNT-A LC inh2 30
CCOC(=O)c1c(NC(=O)Nc2cccc(Cl)c2)sc(C)c1C	Autofluor counter 23460
CS(=O)(=O)c1sc(C#N)c2c1C(=O)CC(c1ccccc1)C2 (configuration not stated)	none
O=C(c1cccs1)N(Cc1cccc(Cl)c1)C1CCS(=O)(=O)C1 (configuration not stated)	BoNT-A LC inh2 inconclusive, Autofluor counter 21176
COc1ccccc1-c1nnc(C2CCN(S(=O)(=O)c3ccccc3[N+](=O)[O-])CC2)o1	none
COc1cccc(OC)c1C(=O)Nc1ccc2c(c1)OCCO2	Autofluor counter 25227
O=C(NCc1ccco1)c1ccc2c(c1)N(Cc1ccccc1)C(=O)CS2	Autofluor counter 25027
CCN(CC)C(=O)CSc1nc2ccccc2c(=O)n1OC	none
O=C(CCCCn1c(=S)[nH]c2ccsc2c1=O)NCc1ccco1	Autofluor counter 16657
O=C(COC(=O)c1ccc(Br)o1)NCC1CCCO1 (configuration not stated)	Autofluor counter 21346
CC1CCc2sc(C(=O)N/N=C/c3ccc(O)cc3)cc2C1 (configuration not stated)	none
CCCCN(CCCC)S(=O)(=O)c1ccc(NC(=O)CN2CCOCC2)cc1	Autofluor counter 20756
CCCCc1nc(SCC(=O)N2CCOCC2)c2c(=O)n(C)c(=O)n(C)c2n1	none
Clc1ccc(CSc2ccc(-c3ccccn3)nn2)cc1	none
CCOc1ccccc1NC(=O)CSc1nnc(Cc2cccn2C)n1-c1ccc(F)cc1	none
Cc1csc(NC(=O)C2CCCN2C(=O)Oc2ccccc2)n1 (configuration not stated)	Autofluor counter 22986
CCOC(=O)c1c(NC(C)=O)sc2c(O)c(Br)cc(Br)c12	none
CCOC(=O)C1=C(C)OC(N)=C(C#N)C1c1ccoc1 (configuration not stated)	Autofluor counter 16971
O=C(CSCc1ccc(F)cc1)N1CCOCC1	Autofluor counter 20026
Nc1nc(CN2CCN(c3ccccc3)CC2)nc(N2CCCc3ccccc32)n1	none
COc1ccc(-c2cn3cc(C)ccc3n2)cc1OC	none
Cc1[nH]c2ccccc2c1/C=N/NC(=S)NC(C)C	BoNT-A LC inh2 59
CC(C)CC(NC(=O)c1cccs1)c1nnc(SCc2ccc(Cl)c(Cl)c2)n1C (configuration not stated)	none
Cc1cccc(NC(=O)CSc2nnc(Cn3nnc(-c4ccccc4)n3)n2-c2ccccc2)c1	Autofluor counter 23099
Cc1cc(N2CCN(c3ccccc3)CC2)nc(N)n1	BoNT-A LC inh2 inconclusive, Autofluor counter 20567
O=C(Cc1ccccc1)NCCn1ccc2ccccc21	none
COC(=O)c1ccc(-c2cc(C(=O)O)c3cc4c(cc3n2)OCCO4)cc1	VHR inh abs 51.7
Cc1cc(CNC(=O)Cc2c(F)cccc2Cl)nn1C	Autofluor counter 19997
Clc1ccc(-c2noc(CN3CCOCC3)n2)cc1	Anthrax LF inh2 inconclusive
CCCc1[nH]n(-c2ccc([N+](=O)[O-])cc2)c(=O)c1C=NCCc1c[nH]c2ccccc12	none
CCOC(=O)Cn1nc(C)c(NC(=O)COc2ccc(OC)cc2)c1C	none
CCCn1nnnc1-c1cccc(Cl)c1	Autofluor counter 20165
Cc1ccccc1C(=O)N1CCC(C(=O)OCc2ccccn2)CC1	none (no result: VHR inh abs, 3CLpro inhibitor)
COc1cnc(-c2ccccn2)nc1Sc1ccccc1Cl	Autofluor counter 16715
Cc1ccc(-c2noc(CCCC(=O)N3CCOCC3)n2)cc1	Autofluor counter 20543
COCCn1c(=S)[nH]c2cc(C(=O)NC3CCCCCC3)ccc2c1=O	none (no result: VHR inh abs, 3CLpro inhibitor)

Screening data from PubChem BioAssay.
